According to PubChem BioAssay AID720650 (Broad Institute, 2013):
The source made the active and inactive calls. The rule behind the calls is not given here.

Experiment: Biochemical counterscreen for C difficile toxins, absence of UDPG, inhibitor dose response (AID 720650)
Conditions: series mostly up to 19.5 µM
In the case of `COc1ccccc1Oc1cn[nH]c1-c1ccc(O)cc1O`, the AC50 is reported as 11.6 µM (active). With `CCOC(CCNC(=O)c1cn(CCOC)c(=O)c2c1c1ccccc1n2C)OCC` the AC50 was “inactive”. With `COc1ccc(Cl)cc1NC(=O)Cn1c(NCCO)nc2ccccc21` the AC50 was “inactive”. For `CC(=O)N1CCN(c2ccc(S(C)(=O)=O)cc2[N+](=O)[O-])CC1`, the AC50 was “inactive”. In the case of `Cn1c(-c2ccc(F)c(F)c2)cc2onc(-c3ccccc3)c2c1=O`, the AC50 is reported as “inactive”. With `C[C@H](CO)N1C[C@H](C)[C@@H](CN(C)C(=O)Nc2ccc(C(F)(F)F)cc2)Oc2c(NS(=O)(=O)c3ccccc3)cccc2C1=O` the AC50 was > 39 µM (inactive). For `COC(=O)CN1C(C)=Nc2ccc(Br)cc2C1c1ccccc1` (centres undefined), the AC50 was “inactive”. In the case of `O=C(CSc1nc2cc(Cl)ccc2s1)c1ccco1`, the AC50 is reported as > 39 µM (inactive). In the case of `CCCCCCCN1C(N(C)C)=NC[C@@H]1Cc1ccccc1`, the AC50 is reported as “inactive”. In the case of `Cc1ccc2c(C)c3ccc4ccccc4c3c[n+]2c1`, the AC50 is reported as “inactive”. In the case of `O=C(NCCc1ccc(Cl)cc1)C1CCN(S(=O)(=O)c2ccc(Br)s2)CC1`, the AC50 is reported as “inactive”. In the case of `Oc1ccc2ccc3[nH]cnc3c2c1`, the AC50 is reported as 18.5 µM (active). In the case of `Oc1ccc(CCNc2ncnc3ccc(Cl)cc23)cc1`, the AC50 is reported as 19.5 µM (active). For `COc1ccc(C2=NS(=O)(=O)N(C)C(C(=O)N(C)Cc3ccccc3)=C2)cc1`, the AC50 was “inactive”. With `CC(C)(Oc1ccc(Cl)cc1)C(=O)NC1CC1` the AC50 was “inactive”. For `Nn1c(SCc2ccccc2F)nnc1-c1ccccn1`, the AC50 was “inactive”. For `CCOC(=O)C(=O)NNc1ccc(Cl)cc1`, the AC50 was 0.594 µM (active). For `Cc1cc(C(=O)N2CCN(Cc3ccccc3)CC2)ccc1[N+](=O)[O-]`, the AC50 was “inactive”. For `Cc1ccc(C(=O)NC(=S)NNC(=O)CC#N)cc1`, the AC50 was 5.73 µM (active). With `COc1ccc(NC(=O)C2CC(=O)N(c3ccccc3F)C2)cc1S(=O)(=O)N1CCCCC1` (centres undefined) the AC50 was “inactive”. For `O=C(COc1cccc(C(F)(F)F)c1)N1CCN(c2ccc(O)cc2)CC1`, the AC50 was “inactive”. In the case of `COc1cccc2cc(/C(C)=N/NC(=O)c3ccco3)oc12`, the AC50 is reported as “inactive”. In the case of `COc1ccc(Cl)cc1NC(=O)CN(C)C(=O)c1cc2c(s1)CCCC2`, the AC50 is reported as “inactive”. With `Cc1cccc(/C=C/c2onc(C)c2S(=O)(=O)N2CCC(C(=O)N3CCC(C)CC3)CC2)c1` the AC50 was “inactive”. For `COc1cccc(-n2c(SCC(=O)N3CCOCC3)nnc2-c2c[nH]c3ccccc23)c1`, the AC50 was “inactive”. With `COc1ccccc1C1=NNC(=NCc2ccccc2)SC1` the AC50 was > 39 µM (inactive). With `O=C1COc2ccc(C(=O)COC(=O)CNS(=O)(=O)c3cccc(F)c3)cc2N1` the AC50 was “inactive”. With `CC(C)NC(=O)N1CC[C@@H]2[C@@H](CO)N(C)c3ccc(-c4ccc(F)cc4)cc3[C@@H]21` the AC50 was 4.11 µM (active). In the case of `ON=C1c2ccccc2-c2ccc(O)cc21`, the AC50 is reported as 7.21 µM (active). In the case of `CC(C)Cc1nnc(NC(=O)CCC(=O)NCc2ccccc2Cl)s1`, the AC50 is reported as “inactive”. In the case of `CC1CCC/C(=C\c2ccc(O)cc2)C1=O` (centres undefined), the AC50 is reported as 7.48 µM (active). With `COc1cccc(C(=O)Nc2ccc3c(c2)C(=O)N(C)[C@@H]2CC[C@H](CC(=O)NCCCN4CCOCC4)O[C@@H]2CO3)c1` the AC50 was “inactive”. With `CCCCNS(=O)(=O)c1ccc(OCC(=O)OC)cc1` the AC50 was “inactive”. In the case of `CCc1ccccc1NC(=S)N(Cc1ccc(C(=O)O)cc1)Cc1ccc(OC)c(OC)c1`, the AC50 is reported as “inactive”. In the case of `Cc1cccc2sc(NNC(=O)C3COc4ccccc4O3)nc12` (centres undefined), the AC50 is reported as 0.294 µM (active). For `Cc1cc(C)c2sc(NNC(=O)C3COc4ccccc4O3)nc2c1` (centres undefined), the AC50 was 0.645 µM (active). For `CCC(=O)Nc1ccc2c(c1)OC[C@H](C)N(C(=O)NC(C)C)C[C@@H](C)[C@@H](OC)CN(C)C2=O`, the AC50 was “inactive”. For `O=C(NNC(=O)c1cccc2ccccc12)c1cccc(F)c1`, the AC50 was “inactive”. For `O=C(N[C@@H](Cc1c[nH]c2ccccc12)C(=O)O)C1CCN(S(=O)(=O)c2cccs2)CC1`, the AC50 was “inactive”.
